# Experimental data: PubChem BioAssay AID602261 (Sanford-Burnham Center for Chemical Genomics, 2012)
# In all, about 360,000 compounds went through this assay and about 2,400 (0.67%) were called active. The sample as a whole holds a higher share of actives than the screen did. Values without a mark were called inactive.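 How the source made its calls: active means compounds whose normalised, plate-corrected inhibition of enzyme fluorescence in the single-dose primary screen is 50% or more; inactive means the rest.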
# Target: Fatty acid synthase (Homo sapiens) (UniProt P49327)
# Sequence (P49327 whole entry, looked up, the tested form may be a part): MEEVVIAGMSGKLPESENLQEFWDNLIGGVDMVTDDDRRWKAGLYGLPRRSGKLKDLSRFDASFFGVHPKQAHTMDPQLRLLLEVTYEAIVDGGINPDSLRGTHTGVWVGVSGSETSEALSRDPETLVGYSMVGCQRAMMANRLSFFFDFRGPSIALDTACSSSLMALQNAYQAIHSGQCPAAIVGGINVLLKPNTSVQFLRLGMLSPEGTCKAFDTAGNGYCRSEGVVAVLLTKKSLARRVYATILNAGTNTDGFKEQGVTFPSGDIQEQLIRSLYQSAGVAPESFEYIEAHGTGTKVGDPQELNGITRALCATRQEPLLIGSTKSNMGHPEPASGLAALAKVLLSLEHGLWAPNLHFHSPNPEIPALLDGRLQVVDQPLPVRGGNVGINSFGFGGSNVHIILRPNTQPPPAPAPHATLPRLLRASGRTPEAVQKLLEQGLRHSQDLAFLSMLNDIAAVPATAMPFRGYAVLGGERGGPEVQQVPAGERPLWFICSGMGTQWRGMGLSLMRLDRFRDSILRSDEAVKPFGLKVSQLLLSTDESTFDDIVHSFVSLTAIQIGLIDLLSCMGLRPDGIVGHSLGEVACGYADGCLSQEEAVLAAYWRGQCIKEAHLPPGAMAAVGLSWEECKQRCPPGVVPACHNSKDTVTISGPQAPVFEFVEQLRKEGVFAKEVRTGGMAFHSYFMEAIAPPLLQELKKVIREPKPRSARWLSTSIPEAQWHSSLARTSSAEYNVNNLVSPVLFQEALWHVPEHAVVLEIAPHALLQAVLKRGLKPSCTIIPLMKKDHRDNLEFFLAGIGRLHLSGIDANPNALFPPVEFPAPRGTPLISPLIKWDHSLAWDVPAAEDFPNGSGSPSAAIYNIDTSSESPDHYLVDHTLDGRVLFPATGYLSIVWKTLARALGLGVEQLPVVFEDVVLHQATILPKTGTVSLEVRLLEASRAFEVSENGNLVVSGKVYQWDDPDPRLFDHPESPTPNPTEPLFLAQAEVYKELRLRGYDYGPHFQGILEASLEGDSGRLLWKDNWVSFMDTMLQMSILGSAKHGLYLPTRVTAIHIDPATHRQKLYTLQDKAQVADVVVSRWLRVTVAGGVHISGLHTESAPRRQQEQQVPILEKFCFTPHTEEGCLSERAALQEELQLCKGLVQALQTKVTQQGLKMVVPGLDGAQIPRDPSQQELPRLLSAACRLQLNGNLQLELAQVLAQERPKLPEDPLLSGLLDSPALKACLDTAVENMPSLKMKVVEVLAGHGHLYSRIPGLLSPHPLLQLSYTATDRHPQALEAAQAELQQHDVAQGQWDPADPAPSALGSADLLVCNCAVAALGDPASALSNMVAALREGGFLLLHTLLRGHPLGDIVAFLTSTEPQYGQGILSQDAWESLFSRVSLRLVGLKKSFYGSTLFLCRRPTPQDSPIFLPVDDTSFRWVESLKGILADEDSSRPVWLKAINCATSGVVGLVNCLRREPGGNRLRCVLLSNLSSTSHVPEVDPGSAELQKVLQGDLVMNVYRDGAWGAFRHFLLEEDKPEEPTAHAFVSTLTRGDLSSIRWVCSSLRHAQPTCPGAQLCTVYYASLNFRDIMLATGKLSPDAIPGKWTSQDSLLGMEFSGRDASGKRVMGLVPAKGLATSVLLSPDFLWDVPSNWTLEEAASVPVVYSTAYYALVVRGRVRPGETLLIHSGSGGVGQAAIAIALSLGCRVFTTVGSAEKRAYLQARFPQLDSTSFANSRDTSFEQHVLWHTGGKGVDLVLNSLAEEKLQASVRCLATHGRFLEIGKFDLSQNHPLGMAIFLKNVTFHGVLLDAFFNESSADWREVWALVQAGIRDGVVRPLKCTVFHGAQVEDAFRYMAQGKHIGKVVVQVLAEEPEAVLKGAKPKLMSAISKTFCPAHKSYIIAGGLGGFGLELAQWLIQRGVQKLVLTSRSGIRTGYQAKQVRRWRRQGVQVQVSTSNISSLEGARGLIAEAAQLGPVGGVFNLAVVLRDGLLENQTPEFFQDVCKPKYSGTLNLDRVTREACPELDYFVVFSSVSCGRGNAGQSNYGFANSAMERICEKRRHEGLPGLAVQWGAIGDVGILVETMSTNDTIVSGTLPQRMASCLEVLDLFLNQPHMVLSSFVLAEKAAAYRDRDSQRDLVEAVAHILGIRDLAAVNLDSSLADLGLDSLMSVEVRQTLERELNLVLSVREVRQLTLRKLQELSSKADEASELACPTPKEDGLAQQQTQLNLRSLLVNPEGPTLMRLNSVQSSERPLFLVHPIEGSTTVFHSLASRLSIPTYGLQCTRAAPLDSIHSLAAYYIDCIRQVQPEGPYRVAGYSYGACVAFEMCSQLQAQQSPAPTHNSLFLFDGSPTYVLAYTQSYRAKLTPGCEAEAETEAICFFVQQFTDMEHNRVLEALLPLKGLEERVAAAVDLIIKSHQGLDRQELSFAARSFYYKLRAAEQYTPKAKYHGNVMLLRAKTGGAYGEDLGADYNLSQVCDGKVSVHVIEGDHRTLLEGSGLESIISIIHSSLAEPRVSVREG
# Test: FAS thioesterase domain inhibitors, primary screen, biochemical, fluorescence intensity, uHTS (AID 602261);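 further: 0% = DMSO with enzyme and 100% = substrate without enzyme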
# Details: recombinant FAS-TE, OMFH fluorogenic substrate, fluorescence endpoint; at 15 µM; stronger effect = higher value
row,SMILES,inhibition
1,C/C(=N\Nc1ccc([N+](=O)[O-])cc1)c1ccc(-n2nncc2C(C)(C)C)cc1,-16%
2,COc1cccc(NC(=O)C2c3cc(OC)c(OC)cc3C(=O)N(C)C2c2cccnc2)c1 (stereo not drawn),-9.1%
3,CC(C)c1ccc(C(=O)OC2CCOC2=O)cc1 (stereo not drawn),-2.3%
4,CCOc1ccc2[nH]c(=S)sc2c1,-1.4%
5,O=C(NC1=NCCS1)c1ccc(Cl)s1,-11.9%
6,COc1ccc(/C=C(/NC(=O)c2ccco2)C(=O)Nc2ccc(C(C)=O)cc2)cc1,-1.1%
7,CCCN1Cc2cccc(C(=O)NCc3ccccc3)c2C1=O,-0.8%
8,COc1cc(/C=C(/NC(=O)c2ccc(Cl)cc2Cl)C(=O)O)cc(OC)c1OC,0.9%
9,O=C(NCCCn1ccnc1)C(=O)NCC1OCCN1S(=O)(=O)c1cc(F)ccc1F (stereo not drawn),-10.1%
10,O=C(Oc1cccc(N2C(=O)C3C4c5ccccc5C(c5ccccc54)C3C2=O)c1)c1ccco1 (stereo not drawn),64.1% (active)
11,Cc1ccc(C)c(NC(=O)COC(=O)CSc2ccccc2)c1,-9.4%
12,CCc1nnc(NS(=O)(=O)c2ccc(NC(=O)c3cccc(OC(F)(F)C(F)F)c3)cc2)s1,15.6%
13,Cc1ccc(NC(=O)CSc2nnc(CNC(=O)c3ccccc3F)o2)cc1,-4.2%
14,COc1cc(-c2n[nH]c(=S)n2Cc2ccccc2)cc(OC)c1OC,-3.4%
15,O=C(OC1CCOC1=O)c1ccc(-c2nc3ccccc3s2)s1 (stereo not drawn),51.7% (active)
16,O=C(c1ccco1)N1CCN=C1SCc1cccc(Cl)c1,5.3%
17,Cc1ccc(C2C(C#N)C(C#N)N3CCCN23)cc1 (stereo not drawn),-18.8%
18,CCOC1=C2CN(S(=O)(=O)c3ccc(C)cc3)[C@H](c3cccs3)C[C@H]2[C@H]2C(=O)N(c3ccccc3)C(=O)[C@H]2C1,58% (active)
19,CCCN1CCN(C(=O)Cn2ncc3ccccc32)CC1,-2.9%
20,Cc1cc(Nc2cccc(F)c2)n2ncnc2n1,-2.8%
21,CCN(CCO)C(=S)Nc1cc(C(=O)OC)ccc1C(=O)OC,-10.4%
22,COc1ccc(NC2=CC(=S)NC(C)(C)C2)cc1,-11%
23,CCOC(=O)c1cc(-c2ccc(F)cc2)n(CC(=O)NCc2ccccn2)c1C,-7.6%
24,Cc1ccccc1-n1c(C)cc(/C=N/NC(=O)c2ccc(CN3CCOCC3)cc2)c1C,-7.5%
25,COC(=O)CCCCC1=CCC2C(=O)C=C(O)C2C1 (stereo not drawn),-0.8%
26,O=[N+]([O-])c1c(NCCO)cc(Sc2nc3ccccc3s2)c2nonc12,83.1% (active)

row,SMILES,inhibition
1,Cc1c(C(=O)NC(C)C2CC3CCC2C3)cccc1[N+](=O)[O-] (stereo not drawn),11.2%
2,CSCCC(NC(=O)COc1ccccc1)C(=O)OCCOc1ccc(Br)cc1 (stereo not drawn),21.8%
3,O=C(/C=C/c1cccc([N+](=O)[O-])c1)OCC(=O)N1CCOCC1,-3.4%
4,CCOc1cc(/C=C(/C#N)c2ccc(Cl)cc2)cc(Cl)c1OCC(=O)O,53.1% (active)
5,Cc1cccc(Nc2nc3c(S(=O)(=O)c4ccccc4)nnn3c3ccccc23)c1C,-3.1%
6,CC(C)CC(=O)c1c[nH]c(C(=O)NCc2ccccc2)c1,-3.6%
7,CC1(C(=O)NS(=O)(=O)c2ccc(C#N)cc2)CCN1C(=O)c1ccc(C2CCCCC2)cc1 (stereo not drawn),62.6% (active)
8,CC1=C(C)CC2C(=O)N(c3cccc4ccccc34)C(=O)C2C1 (stereo not drawn),7.3%
9,O=C(CNC(=O)OCc1ccccc1)NC1CCCCNC1=O (stereo not drawn),-2.6%
10,COc1cccc(NC(=O)CN(C)C(=O)c2ccccc2CCc2ccccc2)c1,23.2%
11,COc1ccccc1-n1cnc2cc(NS(=O)(=O)c3ccccc3)ccc21,0.1%
12,CCOC(=O)c1nnn2c1nc(N1CCN(c3ccccc3)CC1)c1ccccc12,19.9%
13,O=C(NCCO)c1cccc(-c2cccc3nccn23)c1,-6.3%
14,CC[C@]12c3[nH]c4ccc(OC)cc4c3CCN1C(=O)C(CC(=O)NCc1ccco1)C[C@@H]2C(=O)N1CCN(C(=O)C2CC2)CC1 (stereo partly drawn),-7.3%
15,CNC[C@@H]1Oc2c(NS(C)(=O)=O)cccc2C(=O)N([C@@H](C)CO)C[C@H]1C,-11.2%
16,COc1ccc(S(=O)(=O)N2CCOCC2)cc1NC(=O)c1ccc(OCC(C)C)c(OC)c1,27.8%
17,COC1C(CO)OC(n2cnc3c(=S)nc(N)[nH]c32)C1O (stereo not drawn),-3.8%
18,CCCCNC(=O)OC1CC2CC1[C@H]1CCCCN1C2=O (stereo partly drawn),-13%
19,Cc1noc(C)c1S(=O)(=O)N(C)C[C@H]1OCCCC[C@@H](C)Oc2ccc(NC(=O)CCCN(C)C)cc2C(=O)N([C@H](C)CO)C[C@@H]1C,-10.2%
20,COc1ccc(C2Nc3ccccc3C(=O)N2Cc2ccccc2)cc1Cn1nnc2ccccc21 (stereo not drawn),35.8%
21,O=C(Nc1ccc(OC(F)(F)F)cc1)c1ccc2c(c1)no[n+]2[O-],50.7% (active)
22,O=C(CC(O)(C(F)(F)F)C(F)(F)F)Nc1ccc(Cl)c(Cl)c1,22.2%
23,COc1ccc(CNC(=O)C[C@H]2C[C@H](C(=O)N3CCOCC3)[C@@]3(CCC4CCCC4)c4[nH]c5ccc(Cl)cc5c4CCN3C2=O)cc1OC,89% (active)
24,COc1ccc(OC)c(NC(=O)c2cc(-c3cc(F)ccc3OCC3CCCO3)n[nH]2)c1 (stereo not drawn),22.4%
25,CCCCCCSc1ccc([C@@H]2[C@@H]3C(=O)N(CC)C(=O)[C@@H]3[C@]3(C(=O)OC)CCCCN23)cc1OC,23.1%
26,CCCCc1nc2cc(C(=O)NCCc3cnn(C)c3)ccc2o1,-2.8%

row,SMILES,inhibition
1,CN1CCN(S(=O)(=O)c2ccc(Nc3ccc(F)cc3)nc2)CC1,-0.3%
2,O=C(Nc1ccc(C2CC2(Cl)Cl)cc1)c1cccc([N+](=O)[O-])c1 (stereo not drawn),90.9% (active)
3,Cc1nnc(SCc2ccc(C(=O)c3ccc(Cl)cc3)o2)n1-c1ccccc1,2.7%
4,CCC(C)NC(=O)C1CCCN(C(=O)NC2CCCCC2)C1 (stereo not drawn),-6.1%
5,O=C(NCc1ccco1)c1ccc(CS(=O)(=O)Cc2ccc(F)cc2)o1,-5.6%
6,O=C(Nc1cccc(S(=O)(=O)Nc2ccc(Cl)cc2)c1)c1ccc2c(c1)OCCO2,54% (active)
7,COCCNC(=O)CSc1nc2c(n1-c1ccccc1)CCCC2,-7.1%
8,CCn1c(SCC(=O)Nc2cccc(F)c2)nnc1-c1cc2cc(Br)ccc2o1,-5.5%
9,COc1cccc(NC(=O)COC(=O)/C=C/c2ccco2)c1,3.5%
10,CC(C)c1ccc(-c2noc(C3CCCN(S(C)(=O)=O)C3)n2)cc1 (stereo not drawn),16.9%
11,CCOC(=O)CSc1nc(C)c(Oc2ccc(Cl)cc2Cl)c(=O)[nH]1,-5.3%
12,CCN1CCN(C(=O)/C=C\C(=O)O)CC1,-3%
13,O=[N+]([O-])c1ccc(CN2CC(N3CCC(c4ccccc4)CC3)CS2(=O)=O)cc1 (stereo not drawn),69.8% (active)
14,CC1(C)CC(=O)C(C2=NC(C)(C)Cc3ccccc32)=C(O)C1,-7%
15,COc1cc(NC(=O)C2=C(C)OCCS2)c(Cl)cc1C(=O)NCCN1CCN(C)CC1,-10.2%
16,Cc1cc(C)n2nc(CNS(=O)(=O)c3c(F)c(F)c(F)c(F)c3F)nc2n1,12.1%
17,O=C(CC(c1ccccc1)c1ccccc1)NCC(O)c1ccc([N+](=O)[O-])cc1 (stereo not drawn),50.4% (active)
18,CCOC(=O)c1cnn2c(SC)ncnc12,-6.9%
19,O=C(/C=C/c1cccc([N+](=O)[O-])c1)N1CCN(Cc2ccccc2)CC1,69.8% (active)
20,C#CCN(C[C@H]1[C@H](OC(=O)NC2CCCC2)[C@H](OC(=O)NC2CCCC2)C[C@H]2C(=O)N(c3ccccc3)C(=O)[C@@H]12)S(=O)(=O)c1ccc(C)cc1,69.1% (active)
21,COc1ccc(-c2csc3nc(-c4ccccc4F)oc(=O)c23)cc1OC,65.3% (active)
22,COc1ccc(NC(=O)CNc2cc(S(=O)(=O)N3CCOCC3)ccc2N2CCOCC2)c(OC)c1,-2.5%
23,COc1ccc([N+](=O)[O-])cc1NCC(=O)c1ccc(C)cc1,11.8%
24,COC(=O)c1cccc(N2C(=O)C3C4C=CC(CC4)C3C2=O)c1 (stereo not drawn),-6.4%
25,COc1ccc(NS(=O)(=O)c2cc(NC(=O)/C=C/c3cc(OC)c(OC)c(OC)c3)ccc2N2CCCCC2)cc1,50.6% (active)
26,O=C(NCCNc1ccc([N+](=O)[O-])cc1)c1cccc2c(Br)cccc12,37.6%
